# Assay results published in ChEMBL document CHEMBL4513216, “Probing the Open Global Health Chemical Diversity Library for Multistage-Active Starting Points for Next-Generation Antimalarials” (ACS Infect Dis, 2020).
# Hit rate of the full screen: of about 68,000 compounds, about 2,700 (4%) showed an effect of 50% or more. Many of the other results were omitted from the sample, so strong results are more common in it than they were.
# Tested on: Plasmodium berghei
# Assay: Screen against P. berghei liver stage (PbLuc), transformed with Luciferase, at 2uM
# Assay type: functional, HepG2
# Settings: tested at 2 uM
row,Structure (SMILES),INHIBITION [%]
1,COc1cc(CNc2cnn(CC(F)F)c2)ccc1O,19.18
2,CC(C)C(=O)NC1CC2(CCN(CC(=O)N(C)C)CC2)c2ccccc21 (stereo unspecified),-0.91
3,OC1(CN2CCC(Oc3cccnc3)CC2)CNCCOC1 (stereo unspecified),3.58
4,CCOCC1CN(C(=O)c2ccco2)Cc2cnn(CC)c21 (stereo unspecified),16.87
5,COc1ncccc1CNC(=O)NCCNS(C)(=O)=O,6.3
6,Cc1cc(C)nc(C2CCN(C(=O)CCn3nnc4ccccc43)C2)n1 (stereo unspecified),13.22
7,Cn1ccnc1-c1cnn(CC(=O)Nc2ccnn2C)c1,35.13
8,Cc1cc(C)c(CNC(=O)NCc2cc(F)cc(F)c2)c(=O)[nH]1,23.42
9,CCc1n[nH]c(SCC(=O)N2CCc3[nH]nc(C4CCC4)c3C2)n1,23.45
10,COc1ncccc1C1CC(=O)NCc2nc3ccccn3c21 (stereo unspecified),29.41
11,CS(=O)(=O)NC[C@]12COC[C@H]1CN(Cc1ccc3c(c1)OCO3)C2,-6.8
12,CCNc1nc(C)c(C(=O)N2CCC(C(O)Cc3ccccc3)CC2)s1 (stereo unspecified),15.73
13,COC(=O)C1CCN(C(=O)NCC(C)Cc2cccs2)CC1 (stereo unspecified),55.39
14,COc1cc(-c2nc3c([nH]2)CCCNC3=O)ccc1OC(C)C,-20.6
15,CCOCCC1(CNC(=O)c2ccc(C)nc2)CCCC1,-9.5
16,Cc1ccccc1-c1ncc(CNCc2csc(C(C)C)n2)s1,-17.01
17,CC(C)c1n[nH]c(C(=O)Nc2ccncc2)c1Br,29.37
18,CCC(C)[C@H](NC(=O)c1ccc(F)cc1-n1cnnn1)C(=O)OC (stereo partly specified),24.67
19,c1cc(CCN2CCN(c3ccc4nncn4n3)CC2)ccn1,-1.88
20,COc1ccc(C)cc1CN1CCN(Cc2nccn2C)CC1,50.61
21,CCOc1cccc(C(=O)Nc2ccn(CC)n2)c1,6.64
22,O=C(NCc1cc(N2CCOCC2)ncn1)c1cccc(CO)n1,-15.77

row,Structure (SMILES),INHIBITION [%]
1,CC(C)OCCNC1(c2ccc(Cl)cc2)CCOCC1,-17.01
2,CCCN1CCN(C(=O)c2ccc3ccccc3n2)[C@H]2CS(=O)(=O)C[C@H]21,57.21
3,Cc1nc(CNC(=O)CCN2CCN(c3ccccc3)CC2)oc1C,-0.39
4,Cc1noc(C)c1CN1CCn2cc(CNc3ccccn3)nc2C1,6.07
5,O=S1(=O)CCC(n2nc(COc3ccccc3)nc2-c2cnccn2)C1 (stereo unspecified),-5.42
6,CC(C)COC[C@H]1CC[C@H]2[C@H](CCN2C(=O)c2ccncc2F)O1,55.49
7,CCN(C)C[C@@H]1CN(C(=O)c2cc(-c3ccc(F)cc3)n[nH]2)C[C@@H]1CO,54.49
8,O=C(NCC1(c2ccc(F)cc2)CCCC1)N1CCOC(CO)C1 (stereo unspecified),12.41
9,Cn1cnc(-c2ccc(F)cc2)c1NC(=O)CCNC(=O)C(C)(C)C,37.66
10,CCN1CC2(CCNCC2)COc2ccccc2S1(=O)=O,3
11,COCC(=O)N1CC[C@H]2C[C@@H](c3nnc(C4CC4)o3)O[C@@H]2C1,6.55
12,O=C(CN1CCOC(CNc2cccnn2)C1)NCc1cccs1 (stereo unspecified),-48.41
13,CN1C[C@@H](NC(=O)c2ccccc2)C[C@H]1c1nc(-c2cnccn2)no1,23.26
14,CNC(=O)CN1CC[C@H]2CN(C(=O)c3ccc(C)cc3)C[C@H]2C1,51.94
15,CC(C)NS(=O)(=O)c1cc(C(=O)O)cc(-c2ccc3c(c2)OCO3)c1,-12.67
16,CN(C)C[C@@H]1C[C@@H]2CN(C(=O)Cc3cccs3)CC[C@@H]2N1C,54.01
17,O=C1CC(c2ccccc2)C2(CCN(Cc3ccncc3)CC2)N1 (stereo unspecified),54.07
18,CS(=O)(=O)N1CCC(NC(=O)COc2ccc(Cl)c(Cl)c2)CC1,-34.45
19,CC1CCCN(c2ccccc2OCC(=O)NC2CCOCC2)C1 (stereo unspecified),19.59
20,CS(=O)(=O)c1nccn1Cc1ccc(F)cc1Cl,29.43
21,Cc1cnn(C2CN(CCOc3ccccc3C#N)C2)c1,-21.72
22,CC(C(=O)N1CCn2cncc2C1)N1CCCC1 (stereo unspecified),17.2

row,Structure (SMILES),INHIBITION [%]
1,Cc1ccc(CN2CC[C@@H](NC(=O)c3cccnc3)[C@H](O)C2)s1,-38.78
2,Cc1cccc(C(=O)N2CCc3c(CN(C)C)nn(C)c3C2)n1,-27.08
3,CC(C)c1ccc(NS(=O)(=O)C=c2[nH]c(=O)n3cccc3c2=O)cc1,9.43
4,Cc1nccn1CC1CCCN1S(=O)(=O)Cc1ccc(F)cc1 (stereo unspecified),-88.61
5,COc1ccccc1-n1cc(C(=O)NCCCn2ccnn2)cn1,32.73
6,COc1ccc(CN2CC[C@H](O)[C@@H]2Cc2cnn(C)c2)cc1,-10.92
7,CCc1n[nH]c(C(=O)N2CCCC3(CN(C)C(=O)O3)C2)c1C (stereo unspecified),51.9
8,CN(C)C(=O)c1cnc2n1CCN(Cc1ccccc1)C2,-26.24
9,CS(=O)(=O)c1cccc(S(=O)(=O)NC(=O)CC2CCCC2)c1,63.54
10,Cc1nc(NCCC23CCCN2CCC3)cc(C2CCCNC2)n1 (stereo unspecified),55.66
11,Cc1nnc(N2CCCC(CS(N)(=O)=O)C2)c(C#N)c1C (stereo unspecified),57.79
12,COCC(=O)N1C[C@@H]2CCCO[C@@H]2[C@H](N(C)Cc2ccco2)C1,-17.76
13,Nc1cc(N2CCC(c3cc(Cc4ccccc4)n[nH]3)CC2)ccn1,60.35
14,Cc1ccc(CN2CC3(CCN(S(=O)(=O)c4ccccc4)C3)C2)o1,31.5
15,O=C(NCCCc1ccco1)c1ccc(N2CCOCC2)cc1,-89.85
16,Cc1nc(C2CCCN2C(=O)c2cc3c(s2)CCC3)no1 (stereo unspecified),16.89
17,CN(C)c1cccc(C(=O)Nc2cnn(Cc3ccncc3)c2)c1,-34.79
18,Cn1ccnc(Sc2ccc(O)cc2)c1=O,-31.15
19,O=C(NCc1ccccn1)NCC(c1ccco1)N1CCCCC1 (stereo unspecified),-18.65
20,CN(C)C(C(=O)N1CC(c2ccccn2)C1)c1cccc(F)c1 (stereo unspecified),12.35
21,Cc1cccc(CN2CCc3cc(C(=O)O)c(N(C)C)nc3CC2)n1,30.19
22,CNC(=O)c1cccnc1NCCOc1ccccc1,-1.89

row,Structure (SMILES),INHIBITION [%]
1,O=C(c1cccc(S(=O)(=O)NCCc2ccccn2)c1)N1CCOCC1,6.84
2,CC(NCC(=O)NCC(=O)Nc1ccc(F)cc1)c1cccs1 (stereo unspecified),16.95
3,CN1CC2(CCN(C(=O)c3ccc4c(=O)n(C)cnc4c3)C2)OC1=O (stereo unspecified),52.03
4,CN(C)CC1CN(C(=O)CCc2ccccc2)Cc2nccn2C1 (stereo unspecified),-43.66
5,COCCc1noc(CN(C)c2cc(C)ncn2)n1,41.63
6,CCn1cc(S(=O)(=O)N2CCC3(CCCN(CC4CCC4)C3=O)C2)cn1 (stereo unspecified),13.58
7,Cn1ccnc1SCCNC1CCN(c2nc3ccccc3s2)CC1,-11.8
8,Cc1cccc(-c2nc(C)nn2CC(=O)NC2CCCC2)c1,25.74
9,COc1ccc(CCNC(=O)N2CCCC(c3nncn3C)C2)cc1 (stereo unspecified),55.45
10,CN1C[C@H](O)[C@]2(CCN(Cc3ccc(F)c(F)c3)C2)S1(=O)=O,6.4
11,Cc1nc(C(C)C)ncc1C(=O)N1CCCC(N2CCCC2)C1 (stereo unspecified),11.44
12,CC(C)c1cccc(-n2cc(O)c(C(=O)O)n2)c1,50.61
13,CN(C)CC(=O)N1CCC2(CC1)COCCN(Cc1ccncc1)C2,32.66
14,CN(CCn1cccn1)S(=O)(=O)c1cccc(Cl)c1C#N,-26.2
15,CN1CCCC(N2CCN(c3cc(C(F)(F)F)ccn3)CC2)C1 (stereo unspecified),-3.43
16,Fc1cccc(C(NCc2ncc[nH]2)c2ccccc2)c1 (stereo unspecified),14.52
17,CC(C)CNC(=O)c1ccc(NC(=O)NC(C)c2ccccn2)cc1 (stereo unspecified),-17.17
18,Cc1cc(N(C)C)nc(NC2CCc3nc(C)nn3C2)n1 (stereo unspecified),13.28
19,CN(CC1COCCO1)c1ncnc2cc(F)ccc12 (stereo unspecified),22.62
20,O=C(c1ccoc1)N1CC[C@H]2C[C@@H](c3ccncn3)O[C@@H]2C1,43.71
21,CNC(=O)C1(c2cnccn2)CCCN1C(=O)c1ccccn1 (stereo unspecified),-3.55
22,Cc1cc(=O)[nH]c(=O)n1-c1cccc(Cl)c1Cl,-12.39

row,Structure (SMILES),INHIBITION [%]
1,CC(C)Cc1cc(C(=O)NC(C)C)[nH]n1,31.66
2,CCn1cc(NC(=O)CN2CCC(Oc3ccccc3C)CC2)c(C)n1,45.49
3,CCC[C@@H]1CN(c2ncnc3sccc23)C[C@H]1C(=O)O,51.48
4,Cc1nnc2n1CCN(Cc1nc(-c3ccoc3)no1)C2,-25.13
5,Nc1nccnc1C1CN(C(=O)c2ccc3c(c2)OCO3)CCO1 (stereo unspecified),50.32
6,Cc1cc(C)nc(C2CCN(C(=O)CCn3ncc4ccccc43)C2)n1 (stereo unspecified),30.73
7,CN1CCC(c2cccc(-c3ccc(C(=O)O)cc3)n2)CC1,-39.93
8,CN(C)C(=O)C1OC2(CCN(C(=O)c3ccoc3)CC2)c2ccccc21 (stereo unspecified),25.43
9,CC(C)c1nnc2n1CCN(C(=O)CN(C)Cc1ccccc1)C2,-58.05
10,Cc1cccc(CN(Cc2ccccn2)Cc2ncc(C(C)(C)C)o2)c1,43.44
11,CC(C)(C)c1n[nH]cc1CNC1CCC(O)CC1 (stereo unspecified),-57.67
12,COc1cccc(N2CC3(CCN(c4ccncn4)C3)CC2=O)c1 (stereo unspecified),13.38
13,CC(C)C(=O)NCc1cccc(N2CCCCC2=O)c1,-8.7
14,O=C(CCN1CCC(C(=O)c2cc(F)ccc2F)CC1)NC1CCCC1,64.9
15,O=C(NCCCO)Nc1cnc2cc(Cl)ccc2c1O,47.4
16,COC(=O)NCC(=O)NCC(C)(C)c1cccc(Br)c1,19.07
17,Cc1cccc(C2(NCCCS(C)(=O)=O)CCCC2)c1,36.28
18,CC(C)[C@@H]1CN(C(=O)CN(C)Cc2ccc(F)cc2)C[C@H]1C(=O)O,72.49
